# Measured values from PubChem BioAssay (EPA / NIEHS).
# Calls of active or inactive are those of the source. How the source made its calls: active means hit-call score of the fitted dose curve at least 0.9, where 1 is the maximum; inactive means score below 0.9.
# Test: ATG_NF_kB_CIS: Attagene CIS-FACTORIAL HepG2 Assay for human Nuclear Factor Kappa B (NF-kB) (AID 2282991)
# Conditions: HepG2 Attagene cis-factorial NF-kB reporter mRNA; actives raise or lower the signal
# How it was run: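 Read-out: reporter transcript levels quantified by RT-PCR plus capillary electrophoresis of 6-FAM-labelled, HpaI-cut fragments. Transfected HepG2 cells, 24 h compound exposure, endogenous NF-kB-driven cis element; gain or loss scored versus DMSO.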
SMILES,outcome,AC50
CC(=O)C=O,inactive,–
CCC(Cc1c(I)cc(I)c(N)c1I)C(=O)O (stereo unspecified),inactive,–
CCC(=O)OC(C)c1ccccc1 (stereo unspecified),inactive,–
CCCCCC/C=C/CCCCCCCC(=O)O,inactive,–
c1ccc(C[P+](c2ccccc2)(c2ccccc2)c2ccccc2)cc1,inactive,–
Cc1ccc2c(c1)OCC(=O)CO2,inactive,–
CC(O)C#CC(C)O (stereo unspecified),–,84 µM (active)
CC1CCCCC1,inactive,–
O=C1c2ccccc2C(=O)c2c(Cl)cccc21,–,4.35 µM (active)
COC(=O)c1ccc(C=O)cc1,inactive,–
COCCC(=O)OC,inactive,–
CCOC(=O)CCC(C)=O,inactive,–
C[Si](C)O[Si](C)C,inactive,–
CO[Si](CCCOCC1CO1)(OC)OC (stereo unspecified),inactive,–
CCCCCCCCn1sc(Cl)c(Cl)c1=O,inactive,–
Nc1cccnc1N,inactive,–
CC(C)OC=O,inactive,–
Oc1ccc(C2(c3ccc(O)c(C4CCCCC4)c3)CCCCC2)cc1C1CCCCC1,inactive,–
CC1=CCC2C(=O)OC(=O)C2C1 (stereo unspecified),inactive,–

SMILES,outcome,AC50
CCCCOC(=O)C(C)O (stereo unspecified),inactive,–
CN1CN(C)CN(C)C1,inactive,–
C=C(C)CCCC,inactive,–
F[Si-2](F)(F)(F)(F)F,inactive,–
CC(=O)c1ccccc1N,inactive,–
CSc1ccc(O)cc1C,inactive,–
O=C(Cl)c1ccc(Cl)cc1Cl,inactive,–
CCCCCCCCCCCC(=O)Cl,–,123 µM (active)
CCCCCCCC/C=C\CCCCCCCC(=O)OCC(O)CO (stereo unspecified),inactive,–
Cc1cc(=O)[nH]c(C(C)C)n1,inactive,–
CCCCCCCC/C=C\CCCCCCCC(=O)N(C)CC(=O)O,inactive,–
CSc1ccc(Cl)cc1,inactive,–
CC(C)OC(=O)COc1ccc(Cl)cc1Cl,inactive,–
CCc1cccc(C)c1N(C(=O)C(=O)O)C(C)COC (stereo unspecified),inactive,–
CCC(C)CO (stereo unspecified),inactive,–
CC(C)Nc1ccc(NC(C)C)c2c1C(=O)c1ccccc1C2=O,inactive,–
CC(C)CC=C(C=O)c1ccccc1,inactive,–
C#CC(O)CCC (stereo unspecified),inactive,–

# Test: ATG_NRF2_ARE_CIS: Attagene CIS-FACTORIAL HepG2 Assay for human Nuclear Factor Erythroid 2 Related Factor 2 (NFR2) response to Antioxidant Response Elements (ARE) (AID 2282992);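 on AC50: reporter mRNA level measured by RT-PCR and capillary electrophoresis fluorescence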
# Conditions: HepG2 Attagene ARE/NRF2 reporter, transcription factor activity; actives raise or lower the signal
# How it was run: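 HepG2 cells transiently transfected with multiplexed cis-element reporter constructs, 24 h after chemical dosing; reporter mRNA quantified by RT-PCR, fluorescent primer extension, HpaI digestion and capillary electrophoresis. Bidirectional fit relative to DMSO.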
SMILES,outcome,AC50
CC(=O)C=O,inactive,–
CCC(Cc1c(I)cc(I)c(N)c1I)C(=O)O (stereo unspecified),–,47 µM (active)
CCC(=O)OC(C)c1ccccc1 (stereo unspecified),inactive,–
CCCCCC/C=C/CCCCCCCC(=O)O,inactive,–
c1ccc(C[P+](c2ccccc2)(c2ccccc2)c2ccccc2)cc1,–,55.7 µM (active)
Cc1ccc2c(c1)OCC(=O)CO2,inactive,–
CC(O)C#CC(C)O (stereo unspecified),–,24.9 µM (active)
CC1CCCCC1,inactive,–
O=C1c2ccccc2C(=O)c2c(Cl)cccc21,inactive,–
COC(=O)c1ccc(C=O)cc1,inactive,–
COCCC(=O)OC,inactive,–
CCOC(=O)CCC(C)=O,inactive,–
C[Si](C)O[Si](C)C,inactive,–
CO[Si](CCCOCC1CO1)(OC)OC (stereo unspecified),–,73.2 µM (active)
CCCCCCCCn1sc(Cl)c(Cl)c1=O,–,6.58 µM (active)
Nc1cccnc1N,–,17.9 µM (active)
CC(C)OC=O,inactive,–
Oc1ccc(C2(c3ccc(O)c(C4CCCCC4)c3)CCCCC2)cc1C1CCCCC1,–,6.2 µM (active)
CC1=CCC2C(=O)OC(=O)C2C1 (stereo unspecified),inactive,–

SMILES,outcome,AC50
CCCCOC(=O)C(C)O (stereo unspecified),inactive,–
CN1CN(C)CN(C)C1,inactive,–
C=C(C)CCCC,inactive,–
F[Si-2](F)(F)(F)(F)F,inactive,–
CC(=O)c1ccccc1N,inactive,–
CSc1ccc(O)cc1C,inactive,–
O=C(Cl)c1ccc(Cl)cc1Cl,inactive,–
CCCCCCCCCCCC(=O)Cl,–,74.5 µM (active)
CCCCCCCC/C=C\CCCCCCCC(=O)OCC(O)CO (stereo unspecified),–,68.4 µM (active)
Cc1cc(=O)[nH]c(C(C)C)n1,inactive,–
CCCCCCCC/C=C\CCCCCCCC(=O)N(C)CC(=O)O,inactive,–
CSc1ccc(Cl)cc1,inactive,–
CC(C)OC(=O)COc1ccc(Cl)cc1Cl,inactive,–
CCc1cccc(C)c1N(C(=O)C(=O)O)C(C)COC (stereo unspecified),inactive,–
CCC(C)CO (stereo unspecified),inactive,–
CC(C)Nc1ccc(NC(C)C)c2c1C(=O)c1ccccc1C2=O,–,2.85 µM (active)
CC(C)CC=C(C=O)c1ccccc1,–,71.8 µM (active)
C#CC(O)CCC (stereo unspecified),inactive,–

# Test: ATG_Oct_MLP_CIS: Attagene CIS-FACTORIAL HepG2 Assay for human Octamer-Binding Transcription Factor (Oct) (AID 2282993)
# Conditions: HepG2 Attagene cis-factorial Oct reporter, mRNA; actives raise or lower the signal
# How it was run: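 HepG2 cells transiently transfected with cis-element-driven reporter transcription units (endogenous TF activity); 24 h compound exposure. Reporter mRNA quantified by RT-PCR, 6-FAM labelling, HpaI digestion and capillary electrophoresis; bidirectional fit versus DMSO baseline.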
SMILES,outcome,AC50
CC(=O)C=O,inactive,–
CCC(Cc1c(I)cc(I)c(N)c1I)C(=O)O (stereo unspecified),inactive,–
CCC(=O)OC(C)c1ccccc1 (stereo unspecified),inactive,–
CCCCCC/C=C/CCCCCCCC(=O)O,inactive,–
c1ccc(C[P+](c2ccccc2)(c2ccccc2)c2ccccc2)cc1,inactive,–
Cc1ccc2c(c1)OCC(=O)CO2,inactive,–
CC(O)C#CC(C)O (stereo unspecified),inactive,–
CC1CCCCC1,inactive,–
O=C1c2ccccc2C(=O)c2c(Cl)cccc21,inactive,–
COC(=O)c1ccc(C=O)cc1,inactive,–
COCCC(=O)OC,inactive,–
CCOC(=O)CCC(C)=O,inactive,–
C[Si](C)O[Si](C)C,inactive,–
CO[Si](CCCOCC1CO1)(OC)OC (stereo unspecified),inactive,–
CCCCCCCCn1sc(Cl)c(Cl)c1=O,inactive,–
Nc1cccnc1N,inactive,–
CC(C)OC=O,inactive,–
Oc1ccc(C2(c3ccc(O)c(C4CCCCC4)c3)CCCCC2)cc1C1CCCCC1,inactive,–
CC1=CCC2C(=O)OC(=O)C2C1 (stereo unspecified),inactive,–

SMILES,outcome,AC50
CCCCOC(=O)C(C)O (stereo unspecified),inactive,–
CN1CN(C)CN(C)C1,–,165 µM (active)
C=C(C)CCCC,inactive,–
F[Si-2](F)(F)(F)(F)F,inactive,–
CC(=O)c1ccccc1N,inactive,–
CSc1ccc(O)cc1C,inactive,–
O=C(Cl)c1ccc(Cl)cc1Cl,inactive,–
CCCCCCCCCCCC(=O)Cl,inactive,–
CCCCCCCC/C=C\CCCCCCCC(=O)OCC(O)CO (stereo unspecified),inactive,–
Cc1cc(=O)[nH]c(C(C)C)n1,inactive,–
CCCCCCCC/C=C\CCCCCCCC(=O)N(C)CC(=O)O,inactive,–
CSc1ccc(Cl)cc1,inactive,–
CC(C)OC(=O)COc1ccc(Cl)cc1Cl,inactive,–
CCc1cccc(C)c1N(C(=O)C(=O)O)C(C)COC (stereo unspecified),inactive,–
CCC(C)CO (stereo unspecified),inactive,–
CC(C)Nc1ccc(NC(C)C)c2c1C(=O)c1ccccc1C2=O,inactive,–
CC(C)CC=C(C=O)c1ccccc1,inactive,–
C#CC(O)CCC (stereo unspecified),inactive,–
